# Screens as filed in PubChem BioAssay.
# p-CIP stab down – p/CIP-EGFP fusion destabilizers, primary screen, fluorescence, F442A cells. Q05BA5. 16 h. decrease of EGFP signal, % at 10 µM. 290,000 compounds, 0.01% hits;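 active means EGFP signal decrease of at least 30% at 10 µM or well 3 SD below plate mean, unless failing retest; inactive means the rest, including hits failing retest or dose response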
# PHOSPHO1 inh – PubChem AID 1565; 290,000 compounds, 1.1% hits; inhibition, % at 13.3 µM; Phosphoethanolamine/phosphocholine phosphatase (Homo sapiens), Q8TCT1; recombinant PHOSPHO1, absorbance phosphatase assay; in the data active means inhibition above about 60%
# SUMO HTRF inh – inhibitors of in vitro SUMOylation cascade, primary screen, biochemical, HTRF, uHTS. SUMO-conjugating enzyme UBC9 (Homo sapiens), P63279. HTRF SUMOylation assay, SAE1/SAE2 + UBC9. inhibition, % at 35 µM. 290,000 compounds, 0.36% hits; in the data active means inhibition above about 50%, passing the limit was not always enough
# NadD inh – inhibitors of S. aureus NadD, primary screen, biochemical, colorimetric, uHTS; AID 602399, 2012; purified NadD enzyme, colorimetric absorbance read-out; Nicotinate-nucleotide adenylyltransferase NadD (Staphylococcus aureus N315); 360,000 compounds, 0.78% hits; inhibition, % at 20 µM; in the data active means inhibition above about 26%
# NadD conf – inhibitors of S. aureus NadD, confirmation, biochemical, colorimetric, single concentration; shares compounds with NadD inh; purified S. aureus NadD, colorimetric enzyme assay; inhibition, % at 20 µM; 2,000 compounds, 13% hits; in the data active means inhibition mostly above about 42%, no sharp cut-off; inactive means mostly below about 42%
# * hit, by the source's call; nt = no result given. Most compounds without a hit are left out; they make up all but 1.8% or so of the library.
SMILES,p-CIP stab down,PHOSPHO1 inh,SUMO HTRF inh,NadD inh,NadD conf
CN(Cc1ccc(F)cc1)C(=O)c1cc(S(=O)(=O)N2CCCCC2)ccc1N1CCOCC1,nt,nt,nt,1,nt
Nc1ncnc2c1ncn2C1OC(COP(=O)(O)O)C(O)C1O (centres undefined),1,41,nt,6,nt
O=c1cc(CSc2nc(NCc3ccc(Cl)cc3)c3ccccc3n2)nc2ccc(Cl)cn12,nt,nt,nt,33*,15
C=CCn1c(C)cc(-c2csc(NC(=O)C3CCN(c4ncnc5sc(C)c(C)c45)CC3)n2)c1C,nt,nt,nt,32*,27
O=[N+]([O-])c1ccc(O)c(-c2nc(-c3ccccc3)c(-c3cccs3)[nH]2)c1,-22,22,-3,34*,10
CC(C)(C)S(=O)N1Cc2cc(C(=O)NCc3ccc4c(c3)OCO4)nc(-c3cccc(-c4ccccc4)c3)c2[C@@H]1CCO (some centres undefined),nt,nt,nt,0,nt
O=[N+]([O-])c1ccccc1/C=C/C=N/Nc1ccc(S(=O)(=O)Nc2ccc(Cl)cc2)cc1[N+](=O)[O-],-21,25,1,26*,2
CCOc1ccc(C2C=C(c3ccc(F)cc3)Nc3ncnn32)cc1 (centres undefined),-3,24,45,-3,nt
Cc1ccc2nc(/C(C#N)=C\c3cc(O)ccc3[N+](=O)[O-])[nH]c2c1,0,4,9,1,nt
Cc1cc(NC(=O)CSc2nnc(-c3cccc(F)c3)n2N)no1,nt,nt,nt,3,nt
CCOc1cc(-c2nc(-c3ccccc3)c(-c3cc([N+](=O)[O-])ccc3C)[nH]2)ccc1O,-22,-22,-24,23,nt
CC(=O)c1cccc(S(=O)(=O)N2CCCC(c3nc4c(nnn4Cc4cccc(Cl)c4)c(=O)[nH]3)C2)c1 (centres undefined),2,16,12,46*,24
c1ccc(COc2ccc(CNCc3cccnc3)cc2)cc1,-12,8,5,4,nt
COc1ccc(NC(=O)c2cc(-c3ccco3)nc3ccccc23)cc1S(=O)(=O)N1CCOCC1,-7,7,36,30*,67*
Cc1ccc(/C=N\NC(=O)C2CC(=O)N(c3ccccc3)C2)o1 (centres undefined),1,34,-1,2,nt
CC(=O)Nc1ccc(S(=O)(=O)/N=C2\SCCN2S(=O)(=O)c2ccc(NC(C)=O)cc2)cc1,nt,nt,nt,58*,48
Cn1cc(/C=C(\C#N)C(=O)Nc2ncc(Cc3cccc(Cl)c3)s2)c2ccccc21,-6,-1,22,nt,nt
COc1ccc(/C=C2\CN(Cc3ccccc3)C/C(=C\c3ccc(OC)cc3)C2=O)cc1,-2,-15,1,12,nt
Cc1cc(C(=O)N/N=C/c2ccc(-c3ccc([N+](=O)[O-])cc3Cl)o2)n[nH]1,0,14,12,40*,8
Cc1ccccc1-n1nc2c(c1NC(=O)/C=C\c1ccc3c(c1)OCO3)CSC2,0,-4,6,28,nt
C[C@@H](NC(=O)[C@@H]1CCCN1C(=O)OC(C)(C)C)c1ccccc1,nt,nt,nt,-3,nt
O=C(NN=C1CCN(Cc2ccccc2)CC1)c1ccccc1O,4,-13,19,-1,nt
Cc1ccc(S(=O)(=O)/N=C2/NC(=O)/C(=C/c3ccc(Br)o3)S2)cc1,-8,21,13,9,nt
CCOC(=O)c1ccc(-n2c(O)c(/C=N/NC(=O)C3COc4ccccc4O3)c3ccccc3c2=O)cc1 (centres undefined),-10,10,-15,31*,41
C#CCOCCOCCOCCNc1nc(N2CCN(C(=O)CCCCCCCCCCNC(=O)[C@@H](CCSC)n3cc(CCO)nn3)CC2)nc(N2CCN(C(=O)CCCCCCCCCCNC(=O)[C@H](CCC(=O)O)n3cc(CCCCCN)nn3)CC2)n1,nt,nt,nt,41*,48*
SMILES,p-CIP stab down,PHOSPHO1 inh,SUMO HTRF inh,NadD inh,NadD conf
CCN(CC)C(=O)CSC1=N/C(=C/c2ccco2)C(=O)N1c1ccc(OC)c(Cl)c1,-5,-11,6,20,nt
NC(=S)Nc1cc2ccccc2c2ccccc12,-7,-139,6,6,nt
Clc1ccc(-c2nnc3sc(-c4ccco4)nn23)c(Cl)c1,-8,-18,11,nt,nt
Cc1cccc(C)c1C(O)c1ncc(-c2ccccc2C(F)(F)F)[nH]1 (centres undefined),nt,nt,nt,-2,nt
O=CNn1cnc2c(oc3nc(-c4ccccc4)cc(-c4ccco4)c32)c1=O,0,-5,27,36*,5
CCOc1cc(/C=N\NC(=O)Cn2nc([N+](=O)[O-])cc2C)ccc1OCc1cccc2ccccc12,0,-2,16,38*,-5
COc1ccc(S(=O)(=O)NCc2csc(C)n2)cc1OC,-4,6,7,-1,nt
CC(=O)c1sc(-c2ccc(F)cc2F)nc1C,5,-8,12,4,nt
COc1ccc(C)cc1S(=O)(=O)Nc1cccc(-c2ccc(N3CCCCCC3)nn2)c1,-10,-88,-6,31*,28
Cc1ccc(-c2csc3nnc(SCC(=O)Nc4nsc(-c5ccccc5)n4)n23)cc1,6,15,-8,17,nt
COc1ccccc1CNC(=O)COC(=O)c1cc(-c2ccco2)nc2ccccc12,-2,17,nt,46*,39
C#CCOCCOCCOCCNc1nc(N2CCN(C(=O)CCCCCCCCCCNC(=O)[C@@H](CCC(=O)O)n3cc(CCCCCN)nn3)CC2)nc(N2CCN(C(=O)CCCCCCCCCCNC(=O)[C@H](CO)n3cc(CCCSC)nn3)CC2)n1,nt,nt,nt,48*,-7
O=C(N[C@H]1C/C=C\C[C@H](CC(=O)N(CCO)Cc2ccccc2)C(=O)N[C@H](Cc2c[nH]c3ccccc23)COC1=O)OCC1c2ccccc2-c2ccccc21,nt,nt,nt,32*,17
CC1=NN(c2ccc(Cl)cc2)C(=O)C1C(c1ccccc1O)c1c(C)[nH]n(-c2ccc(Cl)cc2)c1=O (centres undefined),-9,-9,70,31*,52*
Cc1nc(N2CCN(S(=O)(=O)c3ccccc3)CC2)c2cc(-c3ccccc3)sc2n1,-8,14,3,41*,4
Cc1cc(C)c2nc(NNC(=O)c3cc(-c4cccs4)nc4ccccc34)sc2c1,-5,-1,4,51*,2
O=C(CC[C@H]1O[C@@H](n2ccc(=O)[nH]c2=O)[C@H](O)[C@@H]1O)N[C@H](Cc1ccccc1)C(=O)NC1CCCCC1,nt,nt,nt,-2,nt
COc1ccc(-c2cccc(C3CC=CC4C3C(=O)N(Cc3ccccc3)C4c3ccc4ccccc4c3)c2)cc1 (centres undefined),-16,-22,1,31*,5
O=[N+]([O-])c1cc(S(=O)(=O)Nc2cccc(Cl)c2)ccc1N/N=C/c1ccc(N2CCOCC2)cc1,-12,0,23,28*,0
COc1ccc(/C=N/NC(=O)c2cc(Br)ccc2O)cc1Cn1cc(Cl)cn1,1,2,12,39*,38
Cc1ccc(C(=O)NCC(=O)N2CCCN(C)CC2)cc1C,nt,nt,nt,3,nt
